Screen size: about 2,100 compounds; about 320 (15%) were called active. Roughly 52% stayed inconclusive and do not appear here. Calls follow the shape of the dose curve; as a rule, active = well fitted cell-killing curve with a large enough effect; inconclusive = small, poorly fitted or top-dose-only effect, or effect the other way; inactive = flat fitted curve, though single readings scatter. Some of the results follow.
Test: Viability Counterscreen for CMV-Luciferase Assay of Inhibitors of ATXN expression; also: nearly all actives have a fitted effect of over 55% in size
Details: HEK-293 CMV-luciferase cells viability, protease fluorescence, 24 h; activity change, negative = cytotoxicity: at the top concentration
How it was run: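 Dosing on CMV-luciferase HEK-293 cells for 24 hr, 37 °C. Luminescence read with SteadyGlo; cytotoxicity measured first as Gly-Phe-AFC protease fluorescence, 25 uM final substrate, 30 min.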
% is scaled to controls: 0 for no effect and ±100 for the full control effect; potency is read from the fitted curve at half-maximal effect.

Row | SMILES | activity change, negative = cytotoxicity | Potency
1 | O=C(CSc1n[nH]c(-c2ccccn2)n1)Nc1ccc(F)cc1 | – | 17.8 µM (active)
2 | COc1ccc(C(=O)c2c(C)c3ccccc3n2CC(O)CNC(C)C)cc1 (centres undefined) | – | 17.8 µM (active)
3 | CCCCNC(=O)C1(C)CCCCN1Cc1ccccc1-c1ccccc1 (centres undefined) | -15.7% [at 57.5 µM] (inactive) | –
4 | Cc1ccc(S(=O)(=O)/N=C(\Sc2ccccc2)c2ccccc2)cc1 | – | 15.8 µM (active)
5 | O=C(Nc1ccc(Cl)cc1)Nc1ccc(N2CCCC2)c(S(=O)(=O)Nc2ccccc2Cl)c1 | – | 7.94 µM (active)
6 | Cc1c(C(=O)NCc2ccc(C(F)(F)F)cc2)sc(=O)n1Cc1cccc(F)c1 | 12% [at 57.5 µM] (inactive) | –
7 | Cc1ccc2nc3cc([N+](=O)[O-])cc([N+](=O)[O-])c3cc2c1 | – | 11.2 µM (active)
8 | COc1ccc(/C=C2\CN(Cc3ccccc3)C/C(=C\c3ccc(OC)c(O)c3)C2=O)cc1O | – | 10 µM (active)
9 | CCOC(=O)c1c(NC(=O)CSc2nnnn2-c2ccccc2)sc2c1CC(C)(C)NC2(C)C | -17.6% (inactive) | –
10 | COc1ccc2nc(NC(=O)C3CCN(S(=O)(=O)c4cccs4)CC3)sc2c1 | -18.4% (inactive) | –
11 | O=C1C=C(Nc2ccccc2O)c2ccccc2C1=O | – | 20 µM (active)
12 | Cc1ccccc1NC(=O)CSc1n[nH]c(-c2ccccn2)n1 | – | 20 µM (active)
13 | Cc1[nH]n(-c2ccccc2)c(=O)c1C=Nc1cccc2cccnc12 | -15.3% (inactive) | –
14 | CCc1nc2ccccc2c(C(=O)OCC(=O)Nc2ccc(NC(C)=O)cc2)c1C | 3.49% (inactive) | –
15 | O=C(NC(c1ccccc1)c1ccc2ccccc2n1)C1CCN(CCOc2ccc(Cl)cc2Cl)CC1 (centres undefined) | – | 17.8 µM (active)
16 | O=C(NCc1cc(C(F)(F)F)ccc1Cl)c1cccc2c1C(=O)c1ccc(N3CCOCC3)cc1S2(=O)=O | -8.41% (inactive) | –
17 | CCOc1ccc(-c2c[n+]3c(n2-c2ccccc2)CCCCC3)cc1 | -17.8% [at 57.5 µM] (inactive) | –
18 | O=C(Nc1cccnc1)C1Cc2c(-c3ccc4c(c3)OCO4)ccnc2O1 (centres undefined) | -12.2% (inactive) | –
19 | COc1ccc(C(=O)Nc2nc(-c3ccc(S(=O)(=O)N4CCOCC4)cc3)cs2)cc1 | -23.6% (inactive) | –
20 | O=S(=O)(c1ccc2nc(COc3ccc(Cl)cc3Cl)[nH]c2c1)N1CCOCC1 | 14.4% (inactive) | –
21 | CCCCOc1ccccc1NC(=O)c1scc2c1OCCO2 | -13.6% (inactive) | –
22 | COc1ccc(CC(=O)Nc2nc(-c3ccc(OC)c(OC)c3)cs2)cc1OC | -25.3% (inactive) | –
23 | CCc1ccc(OCC(=O)N/N=C(\C)c2ccc(O)cc2O)cc1 | -18.9% (inactive) | –
24 | CCOc1ccc(C(=O)Nc2ccc(Cc3ccncc3)cc2)cc1Br | -12.6% [at 57.5 µM] (inactive) | –
25 | CCN(CC)CCNC1=NCCn2c1cc1cc(OC)ccc12 | -15.7% (inactive) | –

Row | SMILES | activity change, negative = cytotoxicity | Potency
26 | NC(=S)n1[nH]c(-c2ccc([N+](=O)[O-])cc2)c(N=Nc2cccc(Cl)c2)c1=O | – | 14.1 µM (active)
27 | CC(C)(C)n1nnnc1C(c1cccs1)N(Cc1ccc(Cl)cc1)CC1CCCO1 (centres undefined) | -29.5% [at 57.5 µM] (inactive) | –
28 | Cc1cc(SCC(=O)N/N=C/c2ccc(O)cc2O)nc2ccccc12 | – | 12.6 µM (active)
29 | COc1ccc(Cl)cc1S(=O)(=O)N1CCN(C(=O)c2n[nH]c(=O)c3ccccc23)CC1 | -12.8% (inactive) | –
30 | O=C(N/N=C(\c1ccccc1)c1ccccn1)c1ccccc1Cl | – | 7.94 µM (active)
31 | CC(O)CNCCNCc1c(OCc2ccccc2)ccc2ccccc12 (centres undefined) | -11.2% [at 57.5 µM] (inactive) | –
32 | CC(C)CCNC(=O)COc1cccc2c1OC(C)(C)C2 | 3.34% [at 57.5 µM] (inactive) | –
33 | CC(C)(C)c1ccc(NC(=O)N2CCCN(c3c(Cl)cncc3Cl)CC2)cc1 | 11% [at 57.5 µM] (inactive) | –
34 | O=C(Nc1ccc(Oc2ccc(NC(=O)Nc3ccc([N+](=O)[O-])cc3)cc2)cc1)Nc1ccc([N+](=O)[O-])cc1 | – | 10 µM (active)
35 | CCCCCC(=O)N/N=C(\C)c1ccccn1 | -20.9% (inactive) | –
36 | CCc1nc2c(OCCOc3ccc(F)cc3)cccn2c1N(C=O)Cc1ccc(OC)cc1 | -21.2% [at 57.5 µM] (inactive) | –
37 | C=CCOC(=O)C1=C[C@@H](c2ccc3c(c2)OCO3)C[C@@H](OCCCCO)O1 | -10.7% [at 57.5 µM] (inactive) | –
38 | CC(Oc1ccc(F)cc1)C(=O)Nc1nc(-c2ccccn2)cs1 (centres undefined) | – | 7.94 µM (active)
39 | CC(C)C(=O)Nc1ccc(C(=O)N/N=C/c2cc(Br)cc(Br)c2O)cc1 | 17.3% [at 57.5 µM] (inactive) | –
40 | O=C(Nc1ccccc1NC(=O)NC1CCCCC1)NC1CCCCC1 | – | 20 µM (active)
41 | Cc1ccc(N=Nc2ccc(O)c3ncccc23)cc1 | – | 10 µM (active)
42 | Cc1ccccc1Oc1cc(NC(=O)CCCn2nc(C)c([N+](=O)[O-])c2C)cc([N+](=O)[O-])c1 | -13% (inactive) | –
43 | Cc1ccc(NC(=O)CN2C(=O)c3ccccc3S2(=O)=O)cc1C | -29.9% [at 57.5 µM] (inactive) | –
44 | CCCC(=O)Nc1ccc2nc(SCC(=O)N3CCCC3)sc2c1 | 10.3% [at 57.5 µM] (inactive) | –
45 | COC(=O)c1cc(Cl)ccc1NCC(N)c1ccccc1 (centres undefined) | -20.5% [at 57.5 µM] (inactive) | –
46 | CC(O)(c1ccccc1)c1nc(-c2ccncc2)cs1 (centres undefined) | 19.3% (inactive) | –
47 | COc1ccc(Cl)cc1NC(=O)Nc1cccc([N+](=O)[O-])c1C | 2.88% (inactive) | –
48 | COc1ccc(NS(=O)(=O)c2ccc(NC(=O)c3ccc(CN4CCOCC4)cc3)cc2)cc1 | -22.5% [at 57.5 µM] (inactive) | –
49 | CC(C)CC(NC(=O)c1ccc(Cl)cc1)C(=O)OCC(=O)c1ccc2c(c1)NC(=O)CO2 (centres undefined) | – | 14.1 µM (active)

Source: PubChem BioAssay AID1745849 (National Center for Advancing Translational Sciences (NCATS), 2022)
